Test results taken from PubChem BioAssay (NCI).
Compounds without any hit were thinned out: in the full panel of roughly 79,000, 15% have a hit. Active and inactive are the calls of the source. Rule as the data show it: active = growth inhibition above about 70%; inactive = the rest.

Assays:
[1] = NCI Yeast Anticancer Drug Screen. Data for the rad52 strain (AID 147);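 also: 0% = growth of vehicle-treated control cultures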; details: S. cerevisiae rad52 mutant growth inhibition, hits give high values
How it was run: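 Here a repair-compromised yeast strain receives each compound; its growth is then quantified and normalised to vehicle-only controls.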

[2] = NCI Yeast Anticancer Drug Screen. Data for the wt1 strain (AID 149);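 also: 0% = growth of vehicle-treated wt1 cultures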; details: S. cerevisiae wt1 strain (SPY 50644) growth inhibition, hits give high values
How it was run: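 Compounds are added to wt1 yeast cultures. Growth is then measured. Inhibition is expressed relative to vehicle-treated controls.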

[3] = NCI Yeast Anticancer Drug Screen. Data for the rad50EPP+ strain (AID 151);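 also: 0% = growth of vehicle-treated control cultures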; details: S. cerevisiae rad50 mutant strain, hits give high values
How it was run: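 Read-out is yeast growth inhibition relative to vehicle; cells used were the rad50EPP+ strain.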

[4] = NCI Yeast Anticancer Drug Screen. Data for the mgt1 strain (AID 153); details: S. cerevisiae mgt1 mutant growth inhibition, hits give high values
How it was run: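 Measured: inhibition of mgt1 yeast growth by compound, normalized to vehicle-treated cultures.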

[5] = NCI Yeast Anticancer Drug Screen. Data for the rad50 strain (AID 155);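 also: 0% = growth of vehicle-only cultures of the same strain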; details: S. cerevisiae rad50 strain growth inhibition, hits give high values
How it was run: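 Inhibition values express reduced yeast growth in compound-treated cultures relative to vehicle-treated controls.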

[6] = NCI Yeast Anticancer Drug Screen. Data for the mec2-1 strain (AID 157); details: S. cerevisiae mec2-1 strain, hits give high values
How it was run: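 Using mec2-1 yeast: add compound, measure growth, express inhibition versus vehicle-treated cultures.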

[7] = NCI Yeast Anticancer Drug Screen. Data for the rad14 strain (AID 159);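 also: 0% = growth of vehicle-treated control cultures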; details: S. cerevisiae rad14 strain growth inhibition, hits give high values
How it was run: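 A mutant yeast strain defective in DNA damage repair is treated with compound; inhibition of its growth is scored against untreated, vehicle-exposed cultures.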

[8] = NCI Yeast Anticancer Drug Screen. Data for the sgs1 mgt1 strain (AID 161);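 also: 0% = growth of cultures given vehicle only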; details: S. cerevisiae sgs1 mgt1 strain, hits give high values
How it was run: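 Compounds are added to genetically altered yeast, and growth is compared with cultures given vehicle alone to give percent inhibition.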

[9] = NCI Yeast Anticancer Drug Screen. Data for the CLN2oe strain (AID 163);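 also: 0% = growth of vehicle-only control cultures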; details: S. cerevisiae CLN2oe strain, hits give high values
How it was run: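 Whole-cell yeast growth assay. A strain engineered for altered cell-cycle control received compound, and inhibition relative to vehicle-treated cultures was recorded.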

[10] = NCI Yeast Anticancer Drug Screen. Data for the cln2 rad14 strain (AID 165);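 also: 0% = growth equal to vehicle treated cultures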; details: S. cerevisiae cln2 rad14 strain, hits give high values
How it was run: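 Yeast strain cln2 rad14, bearing defects in cell cycle control and DNA repair, serves as the test system; values reflect growth inhibition compared with vehicle.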

[11] = NCI Yeast Anticancer Drug Screen. Data for the wt2 strain (AID 169);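 also: 0% = growth of vehicle-treated yeast cultures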; details: S. cerevisiae wt2 strain growth inhibition, hits give high values
How it was run: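 Treated yeast vs. vehicle-treated yeast: growth inhibition determined.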

[12] = NCI Yeast Anticancer Drug Screen. Data for the mlh1 strain (AID 171);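 also: 0% = growth of vehicle-treated control cultures of the same strain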; details: S. cerevisiae mlh1 strain growth inhibition, hits give high values
How it was run: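 A yeast strain with a defined genetic lesion serves as the test organism. Cultures receive compound or vehicle, and growth is measured.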

[13] = NCI Yeast Anticancer Drug Screen. Data for the sgs1 strain (AID 173);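 also: 0% = growth of vehicle-only control cultures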; details: S. cerevisiae sgs1 mutant, hits give high values
How it was run: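 A genetically defined yeast mutant is incubated with the test compound, and its growth is compared to that of the same strain given vehicle.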

[14] = NCI Yeast Anticancer Drug Screen. Data for the mlh1 rad18 strain (AID 175); details: S. cerevisiae mlh1 rad18 strain growth inhibition, hits give high values
How it was run: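 Steps: expose repair-defective yeast to compound; measure growth; express inhibition against vehicle-treated controls.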

[15] = NCI Yeast Anticancer Drug Screen. Data for the rad18 strain (AID 177); details: S. cerevisiae rad18 mutant growth inhibition, hits give high values
How it was run: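 Measured value is growth inhibition of a yeast strain bearing a DNA repair alteration, referenced to vehicle-treated cells.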

[16] = NCI Yeast Anticancer Drug Screen. Data for the bub3 strain (AID 167); details: S. cerevisiae bub3 mutant strain, hits give high values
How it was run: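 Steps: expose the mutant yeast strain to compound; grow alongside vehicle-treated cultures; measure growth; express inhibition against the vehicle cultures.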

[17] = at 5.0 µM (retest, dose inferred, filed as 0.5)
[18] = at 50.0 µM (retest, dose inferred, filed as 5.0)

Measured: growth inhibition

CC(C)CCCC(C)C1CCC2C3CCC4=CC(=O)/C(=C\O)CC4(C)C3CCC12C (stereo not given)
inactive: [1]; at 1.2 µM 1% | [1]; at 3.7 µM 2% | [1]; at 11.0 µM 3% | [1]; at 33.0 µM 6% | [1]; at 100.0 µM 25% | [2]; at 1.2 µM 1% | [2]; at 3.7 µM 1% | [2]; at 11.0 µM 2% | [2]; at 33.0 µM 3% | [2]; at 100.0 µM 16% | [3]; at 1.2 µM 2% | [3]; at 3.7 µM -2% | [3]; at 11.0 µM -6% | [3]; at 33.0 µM -8% | [3]; at 100.0 µM -4% | [4]; at 1.2 µM -1% | [4]; at 3.7 µM 1% | [4]; at 11.0 µM 1% | [4]; at 33.0 µM 0% | [4]; at 100.0 µM 6% | [5]; at 1.2 µM 1% | [5]; at 3.7 µM 0% | [5]; [17] 5% | [5]; at 11.0 µM -2% | [5]; at 33.0 µM 0% | [5]; [18] 47% | [5]; at 50.0 µM 15.9% | [5]; at 100.0 µM 21% | [6]; at 1.2 µM -2% | [6]; at 3.7 µM -6% | [6]; [17] 3% | [6]; at 11.0 µM -7% | [6]; at 33.0 µM -2% | [6]; [18] 45% | [6]; at 50.0 µM 6.2% | [6]; at 100.0 µM 22% | [7]; at 1.2 µM 1% | [7]; at 3.7 µM 2% | [7]; at 11.0 µM 3% | [7]; at 33.0 µM 7% | [7]; at 100.0 µM 20% | [8]; [17] 7% | [8]; [18] 48% | [8]; at 50.0 µM 14.9% | [9]; at 1.2 µM -3% | [9]; at 3.7 µM -5% | [9]; at 11.0 µM -10% | [9]; at 33.0 µM -18% | [9]; at 100.0 µM 2% | [10]; [17] 0% | [10]; [18] 26% | [10]; at 50.0 µM 48.5% | [11]; at 1.2 µM 2% | [11]; at 3.7 µM 0% | [11]; at 11.0 µM 2% | [11]; at 33.0 µM 1% | [11]; at 100.0 µM 10% | [12]; at 1.2 µM -1% | [12]; at 3.7 µM -2% | [12]; at 11.0 µM -3% | [12]; at 33.0 µM -2% | [12]; at 100.0 µM 15% | [13]; at 1.2 µM 0% | [13]; at 3.7 µM -1% | [13]; at 11.0 µM -1% | [13]; at 33.0 µM 3% | [13]; at 100.0 µM 29% | [14]; [17] 2% | [14]; [18] 52% | [14]; at 50.0 µM 26.1% | [15]; at 1.2 µM 3% | [15]; at 3.7 µM 3% | [15]; at 11.0 µM 2% | [15]; at 33.0 µM 6% | [15]; at 100.0 µM 28%

CCCCN(CCCC)CCC(O)c1cc2c(Cl)cc(Cl)cc2c2cc(C(F)(F)F)ccc12 (stereo not given)
active: [1]; at 11.0 µM 99% | [1]; at 33.0 µM 98% | [1]; at 100.0 µM 96% | [2]; at 11.0 µM 93% | [2]; at 33.0 µM 98% | [2]; at 100.0 µM 96% | [3]; at 11.0 µM 80% | [3]; at 33.0 µM 98% | [3]; at 100.0 µM 93% | [4]; at 11.0 µM 99% | [4]; at 33.0 µM 99% | [4]; at 100.0 µM 97% | [5]; at 11.0 µM 98% | [5]; at 33.0 µM 98% | [5]; [18] 98% | [5]; at 50.0 µM 87.5% | [5]; at 100.0 µM 95% | [6]; at 11.0 µM 98% | [6]; at 33.0 µM 99% | [6]; [18] 98% | [6]; at 50.0 µM 89.7% | [6]; at 100.0 µM 96% | [7]; at 11.0 µM 98% | [7]; at 33.0 µM 99% | [7]; at 100.0 µM 96% | [9]; at 11.0 µM 98% | [9]; at 33.0 µM 99% | [9]; at 100.0 µM 95% | [10]; [18] 96% | [10]; at 50.0 µM 85.5% | [16]; at 11.0 µM 97% | [16]; at 33.0 µM 99% | [16]; [18] 96% | [16]; at 50.0 µM 82.7% | [16]; at 100.0 µM 96% | [11]; at 11.0 µM 98% | [11]; at 33.0 µM 96% | [11]; at 100.0 µM 90% | [12]; at 11.0 µM 98% | [12]; at 33.0 µM 99% | [12]; at 100.0 µM 96% | [13]; at 11.0 µM 99% | [13]; at 33.0 µM 99% | [13]; at 100.0 µM 95% | [14]; [18] 97% | [14]; at 50.0 µM 82.8% | [15]; at 11.0 µM 98% | [15]; at 33.0 µM 99% | [15]; at 100.0 µM 94%
inactive: [1]; at 1.2 µM 1% | [1]; at 3.7 µM 11% | [2]; at 1.2 µM -2% | [2]; at 3.7 µM 0% | [3]; at 1.2 µM 8% | [3]; at 3.7 µM 19% | [4]; at 1.2 µM 27% | [4]; at 3.7 µM 30% | [5]; at 1.2 µM 24% | [5]; at 3.7 µM 16% | [5]; [17] 41% | [6]; at 1.2 µM 10% | [6]; at 3.7 µM 8% | [6]; [17] 53% | [7]; at 1.2 µM 23% | [7]; at 3.7 µM 20% | [9]; at 1.2 µM 22% | [9]; at 3.7 µM 20% | [10]; [17] 67% | [16]; at 1.2 µM 10% | [16]; at 3.7 µM 3% | [16]; [17] -17% | [11]; at 1.2 µM -46% | [11]; at 3.7 µM 18% | [12]; at 1.2 µM 14% | [12]; at 3.7 µM 23% | [13]; at 1.2 µM 18% | [13]; at 3.7 µM 18% | [14]; [17] 62% | [15]; at 1.2 µM 26% | [15]; at 3.7 µM 29%
